An excerpt weighted towards active compounds, which were near 4.3% of everything screened.
PfHsp40 yeast: rescue of yeast from PfHsp40 toxicity, primary screen, S. cerevisiae, ATP luminescence; growth rescue, % at 12.5 µM; 0.68% of 340,000 active; S. cerevisiae expressing PfHsp40, growth rescue; in the data active = growth rescue above about 28%, passing the limit was not always enough; inconclusive = no clear call, values can overlap the other calls;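 note: yeast W303a lacking pdr1 and pdr3 grown in galactose medium; growth measured after three days at 30 °C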
BoNT-A LC inh2: BoNT/A light chain protease inhibitors, primary screen, biochemical, flow cytometry, MLPCN library | multiplex microsphere protease substrate cleavage | inhibition, % at 10 µM | 0.17% of 360,000 active; note: plate controls were buffer without enzyme for full effect and enzyme alone for no effect
Autofluor counter: flagged as autofluorescent in microsphere protease counterscreen | fluorescence intensity (concentration not given with the values) | compound autofluorescence counterscreen, microsphere flow cytometry; active compounds read high | 3.1% of 360,000 active | AID 624483; in the data active = fluorescence intensity above about 16000; inconclusive = no clear call, values can overlap the other calls
MazEF act: activators of E. coli MazEF toxin-antitoxin RNase, primary screen, biochemical, fluorescence, uHTS; FAM/BHQ RNA-DNA oligo cleavage fluorescence, 5 h; AID 504720, 2011; activation, % at 20 µM; 0.32% of 350,000 active; in the data active = activation above about 50%
BoNT F protease: BoNT/F light chain protease inhibitors, primary screen, biochemical, flow cytometry, MLPCN library; Botulinum neurotoxin type F light chain protease (Clostridium botulinum); Multiplex microsphere protease cleavage assay; 0.22% of 360,000 active; inhibition, % at 10 µM; AID 588497, 2011; in the data active = inhibition above about 35%, passing the limit was not always enough; inconclusive = no clear call, values can overlap the other calls; note: plate controls were buffer without enzyme for full effect and enzyme alone for no effect
Anthrax LF inh2: Bacillus anthracis LF protease inhibitors, primary screen, biochemical, multiplex microsphere, MLPCN library. multiplex microsphere protease cleavage assay. 0.12% of 360,000 active. inhibition, % at 10 µM. Lethal factor (Bacillus anthracis), P15917; note: plate controls were buffer without enzyme for full effect and enzyme alone for no effect
* hit, by the source's call; ? = inconclusive; / = no result shown; ! = repeats disagree. Cut-off read from the data, not from the text of the source, unless noted: active = inhibition above about 30%; inconclusive = no clear call, values can overlap the other calls; inactive = below that.

SMILES | PfHsp40 yeast | BoNT-A LC inh2 | Autofluor counter | MazEF act | BoNT F protease | Anthrax LF inh2
O=C(Cc1cccs1)N1CCN(S(=O)(=O)c2ccc(Br)cc2)CC1 | -2 | 0 | 2233 | -1 | 1 | 1
Cc1ccccc1Oc1nc(-c2ccccn2)nc2ccccc12 | 245* | -8 | 3698 | 0 | ? | 6
CCn1ncc(C2=NOC(C(=O)NCC(C)C)C2)c1C (stereo unspecified) | 3 | -1 | 4388 | 9 | 1 | -3
CCOc1cc2[nH]c(=S)n(C(C)C)c(=O)c2cc1OCC | 1 | 0 | 21566* | 4 | -3 | -5
CCN1C(=O)c2cccc3c(NC(=O)c4ccccc4)ccc1c23 | -1 | 1 | 3055 | -6 | -9 | 3
CCN(CC(=O)Nc1c(F)cccc1F)C(=O)c1nn(C)c(=O)c2ccccc12 | -1 | -1 | 4086 | 6 | -4 | 6
Cc1ccc(C(=O)NC(=S)Nc2ccccc2N2CCOCC2)cc1C | 0 | -1 | 6074 | -16 | -2 | 4
CC(=O)Nc1ccc(NC(=O)c2cc(C)nn2-c2ccccc2)cc1 | -1 | ? | 22454* | -3 | -3 | 0
CC(=O)c1cnc(N2CCCCC2)nc1C | -1 | 2 | 21581* | -1 | 4 | 0
COc1ccc(N(C)S(=O)(=O)c2ccc3c(c2)CCC(=O)N3)cc1 | 0 | 0 | 20669* | -8 | -2 | -3
CCN1/C(=C/c2ccc3cc(C)ccc3[n+]2CC)Sc2cc(C)ccc21 | -3 | 55* | 7083 | 75* | -63 | -41
CC(C)(C)CC(=O)Nc1nnc(CCc2ccccc2)s1 | 0 | 2 | 3321 | -21 | ? | -22
O=C(COC(=O)c1ccccc1Br)NCCc1ccc(F)cc1 | 2 | 4 | 2876 | -4 | 43* | -2
COc1ccc(C(=O)OCc2ccccc2C#N)cc1S(=O)(=O)N1CCOCC1 | / | 0 | 4155 | 4 | 0 | -7
NC(=O)c1sc2nc(-c3cccs3)ccc2c1N | 0 | 10 | 3792 | -1 | 2 | -2
CC(Sc1nc2ccccc2o1)C(=O)O (stereo unspecified) | -1 | -2 | 20941* | -2 | -2 | -1
CCCNC(=O)C(Sc1ccccc1)c1ccccc1 (stereo unspecified) | -3 | 0 | 8592 | -4 | 1 | -1
CC(=O)Nc1ccc(OC(=O)N2CCCCC2)cc1 | -1 | 0 | 22883* | 1 | -1 | 0
Cc1nn(C)cc1CNC(=O)c1ccccc1Br | 0 | ? | 16520* | -1 | 2 | -2
Cc1ccc2cc(C(c3nnnn3C3CCCC3)N3CCN(c4ccccc4)CC3)c(=O)[nH]c2c1 (stereo unspecified) | -1 | 1 | 9107 | 9 | 6 | -1
CC1CCCCC1NC(=O)C1CCC(CNS(=O)(=O)c2ccc3c(c2)C(C)(C)C(=O)N3C)CC1 (stereo unspecified) | / | 0 | 5417 | / | 1 | 2
Cc1ccc(O)c(C2=NNC(O)(C(F)(F)F)C2)c1 (stereo unspecified) | 39* | 0 | 2349 | -8 | -3 | -8
Cc1cc(O)c2c(c1)C(=O)C13C(=C2O)C(=O)[C@H]2[C@@H](O)[C@@H]1[C@H]1[C@H](O)[C@@H]3C(=O)C3=C(O)c4c(O)cc(C)cc4C(=O)C312 (stereo partly specified) | 282* | -2 | 6035 | -10 | -10 | -8
Cn1c(=O)c(=O)n(C)c2cc(S(=O)(=O)Nc3ccc4c(c3)OCCO4)ccc21 | -1 | ? | 22407* | -1 | -2 | -2
CCN(CC)S(=O)(=O)c1cccc(C(=O)Nc2cccnc2)c1 | 1 | ? | 22467* | -10 | 3 | -8
SMILES | PfHsp40 yeast | BoNT-A LC inh2 | Autofluor counter | MazEF act | BoNT F protease | Anthrax LF inh2
Nc1cc(Br)c(N)c(Br)c1 | -1 | -2 | 24247* | 11 | -9 | -2
CC(C)NC(=O)Cn1c(SCC(=O)N2CCc3ccccc3C2)nc2ccccc21 | 2 | -3 | 20580* | -1 | -7 | -1
Cc1cc(/C=N/n2cnnc2)c(C)n1-c1ccc(C(=O)O)cc1 | 0 | -2 | 23182* | 4 | -2 | -2
CCCCCNC(=O)c1cc(S(=O)(=O)N2CCCCC2)ccc1F | 0 | ? | 23121* | 1 | 5 | -3
Cc1ccccc1OCCOCCN1CCCCCC1 | 1 | 1 | 2981 | -1 | -1 | -2
CC1(C)CC(=O)c2c(O)cc(OCc3ccc([N+](=O)[O-])cc3)cc2O1 | -1 | ? | 24979* | 7 | -3 | -2
COc1cc(OC)c(C2CC(=O)N3CN(C)CSC3=C2C#N)cc1OC (stereo unspecified) | 0 | 0 | 5861 | -10 | -1 | -9
CN(c1ccccc1)S(=O)(=O)c1cccc(NC(=O)C2CCCO2)c1 (stereo unspecified) | 0 | 0 | 2892 | -7 | 3 | 2
CCc1noc(C)c1C(=O)N(C)CC(=O)Nc1ccc(Br)cc1C | 3 | -15 | 6676 | -1 | -15 | -8
CN(C)c1ncc(S(=O)(=O)c2ccccc2)c(-c2ccc(Cl)cc2Cl)n1 | 3 | ? | 22616* | -1 | -2 | 1
O=C(CN1CCc2ccccc2C1)Nc1ccccc1F | -2 | -3 | 3753 | 2 | 0 | 10
O=C(O)C1(NS(=O)(=O)c2ccc(Cl)cc2)CCCCC1 | 0 | ? | 19428* | -3 | 2 | -4
COc1ccc(CNCCc2ccccc2)cc1OCC(N)=O | 0 | 4 | 20991* | 3 | 3 | 0
Cc1cc(Cl)ccc1NS(=O)(=O)c1c(C)[nH]c(=O)[nH]c1=O | 0 | -2 | 3569 | -1 | 10 | 0
CC(C)NC(=O)NC(=O)CSc1ncc(C(F)(F)F)cc1Cl | 1 | -2 | 22963* | 1 | -3 | 0
CCOC(=O)c1c(C)[nH]c(C(=O)N(C)CC(=O)Nc2ccc(OC)cc2)c1C | -2 | / | / | 4 | / | /
Cc1ccc(C(=O)OCC(=O)N2CCC(C)CC2)cc1S(=O)(=O)N1CCOCC1 | / | 0 | 3543 | 16 | 0 | -8
O=C(NC(c1ccc(-c2ccccc2)cc1)c1cnccn1)C1CCN(CCOc2ccc(F)cc2)CC1 (stereo unspecified) | / | 0 | 4449 | / | -12 | -4
CCCCOc1cccc(-c2nnc(N)s2)c1 | 1 | 0 | 3386 | 5 | -1 | 2
O=C(Cn1c(CCCO)nc2ccccc21)Nc1ccccc1-c1ccccc1 | 1 | 3 | 2957 | 1 | -2 | 11
COc1ccc(-c2ccc(C(=O)N3CCOCC3)c3occc23)c(C)c1 | / | 0 | 3842 | / | -8 | -6
CC(=O)Nc1cccc(OCCCNC(=O)c2cccc3ccccc23)c1 | 1 | -1 | 3597 | 0 | ? | 15
Cc1nc2ccccc2c(=O)n1NC(=O)C1CCCCC1 | 0 | 0 | 6471 | 0 | -4 | -2

Screening results from PubChem BioAssay.
